Screens from PubChem.
TGFb SMAD3 inh: qHTS for Inhibitors of TGF-b. HepG2 CAGA-GFP TGF-b/SMAD3 reporter, GFP fluorescence, 18 h; TGF-beta stimulated, 500 pg/mL final. Potency, µM (titrated, usually from 46.1 µM), most hits filed as inhibitors. 410,000 tested, 1.2% active; further: nearly all actives have a fitted effect of over 65% in size
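HEPG2 CAGA-GFP reporter cells (1000/well, DMEM with 1% FBS) received compounds, then recombinant TGF-beta at 500 pg/mL final for 18 hours at 37 degrees C. Per-cell GFP summed per well was normalised to unstimulated and stimulated DMSO controls before curve fitting.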
TDP1 inh: qHTS Assay for Inhibitors of Tyrosyl-DNA Phosphodiesterase (TDP1); Potency, µM (series often up to 130 µM), actives largely listed as inhibitors; 350,000 tested, 0.28% active; recombinant TDP1, AlphaScreen DNA substrate cleavage; AID 485290, 2010; further: nearly all actives have a fitted effect of over 40% in size
Target sequence (Q9NUW8 whole entry, looked up): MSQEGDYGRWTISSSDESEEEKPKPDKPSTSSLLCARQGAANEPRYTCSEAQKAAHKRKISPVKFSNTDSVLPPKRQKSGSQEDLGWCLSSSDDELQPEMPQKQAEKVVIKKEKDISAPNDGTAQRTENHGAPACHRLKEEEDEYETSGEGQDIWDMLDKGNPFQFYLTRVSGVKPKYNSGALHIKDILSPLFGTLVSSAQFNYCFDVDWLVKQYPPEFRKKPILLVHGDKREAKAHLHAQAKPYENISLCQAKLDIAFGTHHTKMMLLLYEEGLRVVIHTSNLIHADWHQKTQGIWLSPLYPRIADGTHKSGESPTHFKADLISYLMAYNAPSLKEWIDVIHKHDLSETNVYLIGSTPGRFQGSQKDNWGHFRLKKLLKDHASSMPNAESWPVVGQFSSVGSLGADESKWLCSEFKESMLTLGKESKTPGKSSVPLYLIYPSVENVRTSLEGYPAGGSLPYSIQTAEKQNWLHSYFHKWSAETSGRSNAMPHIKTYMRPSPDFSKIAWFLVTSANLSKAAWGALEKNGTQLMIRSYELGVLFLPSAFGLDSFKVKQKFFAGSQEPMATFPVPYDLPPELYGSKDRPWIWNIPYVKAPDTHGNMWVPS
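Enzyme-compound mixtures sat 15 min at room temperature, followed by a 5 min reaction with 15 nM final substrate and 10 min with AlphaScreen beads. Recombinant human Tdp1 was used at 1 nM final.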
TDP1 cell noCPT: qHTS for Inhibitors of human tyrosyl-DNA phosphodiesterase 1 (TDP1): qHTS in cells in absence of CPT; DT40 Tdp1-/- hTDP1 cells, no CPT, ATP luminescence, 48 h; Potency, µM (doses to about 46.2 µM), actives largely listed as inhibitors; 420,000 tested, 15% active; AID 686978, 2013; further: nearly all actives have a fitted effect of over 55% in size
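A cellular qHTS used chicken DT40 cells lacking endogenous Tdp1 but carrying stably transfected human TDP1. Compounds were applied without camptothecin, and cell growth kinetics were judged by ATP-dependent luminescence after ≥48 hr.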
IL-1B inflam inh: qHTS for Inhibitors of Inflammasome Signaling: IL-1-beta AlphaLISA Primary Screen; THP-1 LPS/ATP IL-1B secretion, AlphaLISA, 16 h; active compounds read low; activity change, % at 57.5 µM; 360,000 tested, 4.7% active; AID 743279, 2014; in the data active means activity change below about -50%; inconclusive means mostly about -30% to -49%
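Secreted IL-1B measured by AlphaLISA bead assay after 16 h compound exposure of THP-1 cells; compounds (final up to 57.5 uM) added 1 h before LPS (250 ng/mL) and ATP (1.25 mM) stimulation; lower signal means less secretion.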
HepG2 tox: qHTS for Inhibitors of TGF-b: Cytotox Counterscreen. HepG2 CAGA-GFP viability, ATP luminescence, 18 h. Potency, µM (doses to about 46.1 µM), usual class: cytotoxic. 410,000 tested, 0.76% active. AID 588856, 2011
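CellTiter-Glo luminescence gave cytotoxicity after 18 hours at 37 degrees C. The cells were HepG2 CAGA-GFP in 1% FBS DMEM, stimulated with 500 pg/mL TGF-beta after compound addition. %Activity was normalised to no-cell wells (complete cell-killing) and DMSO (no toxicity), and curves were fitted and classified.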
TDP1 cell CPT: qHTS for Inhibitors of human tyrosyl-DNA phosphodiesterase 1 (TDP1): qHTS in cells in presence of CPT; 420,000 tested, 12% active; Potency, µM (series often up to 46.2 µM), actives largely listed as inhibitors; AID 686979, 2013; chicken DT40 Tdp1-/-;hTDP1 cells + 20 nM CPT, ATP luminescence, 48 h; further: nearly all actives have a fitted effect of over 55% in size
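Cell growth measured by CellTiter-Glo luminescence after a minimum 48 h, 37 C compound exposure with 20 nM CPT in Tdp1-knockout DT40 cells stably expressing hTDP1, seeded 400/well; qHTS titration format.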
Hits are given with their value. The list is not random: actives were taken first. Their share in the collection is about 18%. Unless noted, the call rests on the fitted dose curve; in most records, active means well fitted curve in the direction sought with a large enough effect; inconclusive means small, poorly fitted or top-dose-only effect, or another doubt; inactive means no such curve, though single readings can be large; an effect the other way counts as inactive or inconclusive.

How did O=C(Nc1ccc(F)cc1)c1cccc(N2C(=O)C3C4CCC(C4)C3C2=O)c1 (stereo unspecified) do in these assays?
TGFb SMAD3 inh: inactive; TDP1 inh: inactive; TDP1 cell noCPT: 23µM; IL-1B inflam inh: inactive; HepG2 tox: inactive; TDP1 cell CPT: inconclusive

How did Cc1ccc(CCN2CC(C(=O)NCCN(C)C)CC2=O)cc1 (stereo unspecified) do in these assays?
TGFb SMAD3 inh: inactive; TDP1 cell noCPT: inactive; IL-1B inflam inh: inactive; HepG2 tox: inactive; TDP1 cell CPT: inactive

Results for CC(C)C1C(=O)N(Cc2cn(CCC3OCCCO3)nn2)CCS(=O)(=O)N1Cc1ccc(-c2ccc(F)nc2)cc1 (stereo unspecified) ?
TGFb SMAD3 inh: inactive; TDP1 cell noCPT: 16µM; IL-1B inflam inh: inactive; HepG2 tox: inactive; TDP1 cell CPT: inconclusive

Results for O=C(Cc1cccs1)N1CCN(S(=O)(=O)c2cccc([N+](=O)[O-])c2)CC1 ?
TGFb SMAD3 inh: inactive; TDP1 inh: inactive; TDP1 cell noCPT: inactive; IL-1B inflam inh: inactive; HepG2 tox: inactive; TDP1 cell CPT: inactive

Results for Cc1cccc(-n2c(CNC(=O)c3cccc(F)c3)nnc2SCC(=O)Nc2ccccc2F)c1 ?
TGFb SMAD3 inh: inactive; TDP1 inh: inactive; TDP1 cell noCPT: inconclusive; HepG2 tox: inactive; TDP1 cell CPT: inactive

Results for Cc1ccn2c(NC3CCCCC3)c(C)nc2c1 ?
TGFb SMAD3 inh: inconclusive; TDP1 inh: inactive; TDP1 cell noCPT: inactive; IL-1B inflam inh: inactive; HepG2 tox: inactive; TDP1 cell CPT: inconclusive

How did COc1cc(C(=O)NC(C)CCc2ccccc2)cc(OC)c1OC (stereo unspecified) do in these assays?
TGFb SMAD3 inh: inactive; TDP1 cell noCPT: inactive; IL-1B inflam inh: inactive; HepG2 tox: inactive; TDP1 cell CPT: inactive

Results for Cc1[nH]nc(N=CC2=C(O)CC(c3ccco3)CC2=O)c1-c1ccc(Cl)cc1 (stereo unspecified) ?
TGFb SMAD3 inh: inactive; TDP1 inh: inactive; TDP1 cell noCPT: inactive; IL-1B inflam inh: inconclusive; HepG2 tox: inactive; TDP1 cell CPT: inconclusive

How did COc1ccc(NC(=O)C(c2ccccc2F)n2c(=O)c(-c3ccco3)nc3ccccc32)cc1 (stereo unspecified) do in these assays?
TDP1 cell noCPT: inconclusive; IL-1B inflam inh: inactive; TDP1 cell CPT: inconclusive

How did CCCCN1C(=O)C(CC(=O)NCc2ccco2)CC(C(=O)N2CCCCCC2)=C1C (stereo unspecified) do in these assays?
TDP1 cell noCPT: inactive; IL-1B inflam inh: inactive; TDP1 cell CPT: inactive

What do the screens show for `Cc1ccc(SCC(=O)OC(C)C(=O)NCc2ccccc2)cc1C` (stereo unspecified)?
TGFb SMAD3 inh: inactive; TDP1 cell noCPT: inactive; IL-1B inflam inh: inactive; HepG2 tox: inactive; TDP1 cell CPT: inactive

Results for COc1ccc(C=C2SC(=S)NC2=O)cc1 ?
TGFb SMAD3 inh: inactive; TDP1 cell noCPT: 18.4µM; IL-1B inflam inh: inactive; HepG2 tox: inactive; TDP1 cell CPT: inconclusive

Results for Cc1ccn2c(Cc3ccccc3)c(-c3ccc(Br)cc3)nc2c1 ?
TGFb SMAD3 inh: inactive; TDP1 cell noCPT: inconclusive; IL-1B inflam inh: inactive; HepG2 tox: inactive; TDP1 cell CPT: 21µM

Results for O=C1C2C3c4ccccc4C(c4ccccc43)[C@@H]2C(=O)N1c1cccnc1 (stereo partly specified) ?
TGFb SMAD3 inh: inconclusive; TDP1 inh: inactive; TDP1 cell noCPT: 23µM; IL-1B inflam inh: inactive; HepG2 tox: inactive; TDP1 cell CPT: inconclusive
